A selection: hits, their analogues and other compounds. The true share with any hit is near 19%.
TDP1 cell noCPT: qHTS for Inhibitors of human tyrosyl-DNA phosphodiesterase 1 (TDP1): qHTS in cells in absence of CPT; DT40 Tdp1-/- hTDP1 cells, no CPT, ATP luminescence, 48 h; Potency, µM (highest dose often 46.2 µM), for inactives: top-dose activity change, negative = growth inhibition, usual class: inhibitors; 15% of 420,000 active; AID 686978, 2013; further: potency means the concentration at half of the fitted maximal effect; nearly all actives have a fitted effect of over 55% in size
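Luminescent ATP content (CellTiter-Glo) served as the growth readout. Knockout chicken DT40 cells expressing human TDP1 were exposed to compounds without camptothecin for a minimum 48 hr at 37 °C.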
HT1080 IDH1KD tx: HT-1080 IDH1 knockdown cell toxicity (counter line); HT-1080 IDH1 knockdown viability, ATP luminescence, 48 h; Potency, µM (top dose mostly 46.1 µM), inactives show top-dose activity, negative = toxicity, usual class: cytotoxic; 2% of 360,000 active;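 further: potency means the concentration at half of the fitted maximal effect; 0% = DMSO wells and -100% = cell-free medium wells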
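CellTiter-Glo luminescence after 48 h compound exposure at 37 degrees C of IDH1-knockdown HT-1080 cells in 5% FBS RPMI. %Activity scaled between DMSO wells and cell-free media wells, with curves fitted and assigned curve classes.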
TDP1 cell CPT: growth inhibition of DT40 Tdp1-/-;hTDP1 cells with camptothecin (screen for TDP1 inhibitors); 12% of 420,000 active; Potency, µM (highest dose often 46.2 µM), for the others: at the top dose activity change, negative = growth inhibition, most hits filed as inhibitors; chicken DT40 Tdp1-/-;hTDP1 cells + 20 nM CPT, ATP luminescence, 48 h; further: potency means the concentration at half of the fitted maximal effect; nearly all actives have a fitted effect of over 55% in size
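Chicken DT40 Tdp1-/- cells stably complemented with human TDP1 were seeded at 400 cells/well in medium containing 20 nM camptothecin, exposed to pin-transferred compounds, and grown at 37 °C for at least 48 hr. Viability was read as ATP luminescence.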
IL1B secr inh: inflammasome signaling inhibition, IL-1 beta readout; THP-1 LPS/ATP IL-1B secretion, AlphaLISA, 16 h; active compounds read low; activity change, % at 57.5 µM; 4.7% of 360,000 active; AID 743279; in the data active means activity change below about -50%; inconclusive means mostly about -30% to -49%
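THP-1 cells pretreated 1 hr with compounds (up to 57.5 uM final), then stimulated with LPS (250 ng/mL final) plus ATP (1.25 mM final); secreted IL-1B measured by AlphaLISA after 16 hr, decreased signal indicating inhibition.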
HT1080NT lethal: kills 2HG-producing HT-1080-NT fibrosarcoma cells; HT-1080-NT fibrosarcoma viability, CellTiter-Glo ATP luminescence, 48 h; Potency, µM (top dose mostly 46.1 µM), inactives show at the highest dose activity, negative = less viability, most hits filed as cytotoxic; 1.6% of 360,000 active; AID 686970;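 further: NT is the 2HG producing partner of a matched IDH1 knockdown line; potency means the concentration at half of the fitted maximal effect; 0% = DMSO-treated cells and -100% = media-only wells without cells; nearly all actives have a fitted effect of over 55% in size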
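HT-1080-NT fibrosarcoma cells (2HG-overproducing), 750 cells/well in RPMI with 5% FBS, dosed after 2 h and incubated 48 h at 37C. CellTiter-Glo luminescence normalized to DMSO and no-cell wells; concentration-response curves fitted and classed.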
* marks the source's active call; other numbers are inactive results; ? = inconclusive; . = no result shown; + = active, no number; [ ] = remark or other dose. Unless noted, the call rests on the fitted dose curve; in most records, active means well fitted curve in the direction sought with a large enough effect; inconclusive means small, poorly fitted or top-dose-only effect, or another doubt; inactive means no such curve, though single readings can be large; an effect the other way counts as inactive or inconclusive. Unless noted, on the % scale 0 is the no-effect control and ±100 the full control effect.

SMILES	TDP1 cell noCPT	HT1080 IDH1KD tx	TDP1 cell CPT	IL1B secr inh	HT1080NT lethal
COc1cc(NC(=O)CSc2nc(=O)n(CCN3CCOCC3)c3c2CCCC3)cc(OC)c1	-16%	0%	-4%	-6	0%
COc1ccc(Cn2c(=S)[nH]c3cc(C(=O)N4CCN(c5ccccc5)CC4)ccc3c2=O)cc1	?	10%	?	60	13%
COc1ccc(-c2nc(S(=O)(=O)c3ccccc3)c(N3CCCC3)o2)cc1	-5%	1%	-1%	5	2%
Nc1ncnc2c1ccn2[C@H]1CN(Cc2ccc3c(c2)OCO3)C[C@@H](COC(=O)c2ccccc2)O1	?	27%	?	40	?
CCN(CC)CCNC(=O)CCn1nc(-c2ccc(Cl)cc2)ccc1=O	7%	16%	0%	-14	6%
O=C(NCC1CCN(Cc2cccc(Cl)c2)CC1)c1cc2ccc3cccnc3c2[nH]1	?	.	-30%	.	.
CC1CCN(C(=O)c2cnn(-c3ccc(Cl)cc3)c2C2CCN(C(=O)OC(C)(C)C)CC2)CC1	-9%	.	3%	.	.
COCCn1c(N)c(N(Cc2ccccc2)C(=O)C2=COCCO2)c(=O)[nH]c1=O	-17%	0%	-12%	15	-1%
COc1cc(NC(=O)c2n[nH]c(=O)c3ccccc23)cc(OC)c1	-6%	-4%	-11%	-6	-2%
COc1ccccc1Oc1ccc(-c2cnc3ccccc3n2)cc1[N+](=O)[O-]	7.3µM*	?	23µM*	-5	?
Cc1ccc2c(CC(=O)N(Cc3ccc(N(C)C)cc3)Cc3ccco3)coc2c1C	18µM*	.	16µM*	.	.
COc1cccc(-n2ccnc2SCC(=O)Nc2cccc(C)c2C)c1	16µM*	.	21µM*	.	.
CCCc1n(CC(O)COCc2ccccc2)c2ccccc2[n+]1C (centres undefined)	23µM*	5%	23µM*	9	3%
c1ccc(-c2nnc3ccc(N4CCC5(CC4)OCCO5)nn23)cc1	?	-2%	?	7	8%
C[C@H](NC(=O)c1nc[nH]c1C(=O)N[C@@H](Cc1ccccc1)C(=O)OCc1ccccc1)C(=O)OC(C)(C)C	-28%	-20%	?	14	-2%
CC[C@]12c3[nH]c4cc(CCC(=O)N(C)C)ccc4c3CCN1C(=O)[C@@H](CC(=O)NC/C=C(\C)CCC=C(C)C)C[C@@H]2C(=O)N1CCN(C(=O)c2ccco2)CC1	5.8µM*	21µM*	10µM*	0	?
Cc1ccc(-c2nc3ccc(C)cn3c2Cc2ccsc2)cc1	15µM*	?	?	-29	?
CCOC(=O)c1c(NC(=O)CSc2nnc(-c3cccnc3)n2Cc2ccco2)sc(C)c1C	-59%	?	-45%	-15	-24%
COc1ccc(-c2ncccc2O)cc1	-9%	11%	0%	-3	14%
COc1cccc(Oc2nc(N)ncc2[N+](=O)[O-])c1	-18%	0%	-19%	-73*	-1%
Cc1nnc(C)n1/N=C/c1ccccn1	1%	12%	-1%	-8	11%
COc1ccc(Nc2nc3ccccc3nc2NS(=O)(=O)c2cccs2)c(OC)c1	-18%	2%	-23%	0	-2%
CN(C)C(=O)c1cc(C(=O)Cc2ccccc2)c[nH]1	-7%	-2%	2%	-3	0%
CN(C(=O)COC(=O)/C=C/c1ccc(C(F)(F)F)cc1)c1c(N)n(Cc2ccccc2)c(=O)[nH]c1=O	6.5µM*	-4%	6.5µM*	-4	-1%
CCc1nc(SC)ncc1C(=O)N1CCN(c2cc(Cl)ccc2C)CC1	21µM*	.	?	.	.
SMILES	TDP1 cell noCPT	HT1080 IDH1KD tx	TDP1 cell CPT	IL1B secr inh	HT1080NT lethal
CCOc1ccc(-n2c(=O)c3c(C)c(C)sc3n(CC(=O)N(CC)Cc3ccccc3)c2=O)cc1	12µM*	.	18µM*	.	.
CCOC(=O)N1CCN(Cc2nc3c(c(=O)n(C)c(=O)n3C)n2CCC(C)C)CC1	?	9%	-29%	7	-2%
Cc1[nH]c2ccccc2c1C1(O)C(=O)N(Cc2ccc3c(c2)OCO3)c2ccccc21 (centres undefined)	5.2µM*	?	3.3µM*	12	-11%
COc1cc2c(cc1NC(=O)c1cc(-c3ccccn3)nc3ccccc13)oc1ccccc12	21µM*	19%	21µM*	13	18%
O=C(N/N=C/c1ccc2c(c1)OCO2)c1cc(-c2ccc(F)cc2)nc2ccccc12	9.2µM*	?	15µM*	-1	?
COc1cccc(NC(=O)Cn2c(=O)n(-c3ccccc3)c(=O)c3c2c2cc(OC)ccc2n3C)c1	-9%	.	-13%	.	.
COc1cccc(CN2C(=O)C(C)N(C(=O)c3ccccc3)c3ccccc32)c1 (centres undefined)	6.5µM*	-2%	13µM*	-4	?
COc1ccc(-c2ccc(SCc3ccccn3)nn2)cc1OC	?	-1%	13µM*	-56*	7%
O=C(Nc1ccccc1Cl)c1cc(C2CCCN(C(=O)c3ccc4c(c3)CCO4)C2)on1 (centres undefined)	15µM*	-2%	13µM*	33	?
Cc1cccc(NC(=O)CSc2nc3ccc(NC(=O)c4ccco4)cc3s2)c1	2.6µM*	.	10µM*	.	.
COc1ccccc1-c1noc2c1C(=O)N(Cc1cn(-c3ccc(Cl)cc3)nn1)CC2	23µM*	-26%	?	0	-22%
Nc1c(Cl)cc(C2=NCCn3nc4ccccc4c32)cc1Cl	?	-7%	23µM*	-15	-11%
COCCCNC(=O)c1ccccc1N(Cc1ccccc1)S(=O)(=O)c1ccccc1	?	-5%	-15%	0	-1%
Cc1ccc2oc(-c3ccc(C)c(NC(=O)COc4ccc(Cl)cc4C)c3)nc2c1	-11%	.	-22%	.	.
CCOC(=O)[C@]12CCC=C1N(Cc1ccc3c(c1)OCO3)C(=O)[C@H](CC(=O)NCCCN1CCCC1=O)C2	-1%	0%	6%	7	13%
COc1ccc(C2=NOC(Cn3nc(C(=O)NCc4ccc(OC(F)(F)F)cc4)cc3-c3ccccc3)C2)cc1 (centres undefined)	?	1%	?	?	5%
Nc1c(C(=O)Nc2ccccc2)sc2nc3c(c(-c4ccco4)c12)CCC3	9.2µM*	?	8.2µM*	-25	-9%
Cc1c(Cl)cccc1NC(=O)CSC(N)=O	16µM*	8%	21µM*	-92*	0%
O=C(N/C(=C/C=C/c1ccccc1)C(=O)N1CCOCC1)c1ccccc1Br	-9%	-6%	-5%	-13	0%
Cc1cccc(S(=O)(=O)NC(=O)C2(C)CCN2C(=O)c2ccccc2CCc2ccccc2)c1 (centres undefined)	+	-2%	?	0	?

Screening results deposited in PubChem by National Center for Advancing Translational Sciences (NCATS).
